Records with an inconclusive call do not appear. The source made the active and inactive calls. Calls come from the whole dose curve; as a rule, active = well fitted inhibition curve with a large enough effect; inconclusive = small, poorly fitted or top-dose-only effect; inactive = no such curve, though single readings can be large or run the other way.
Assay: InCell qHTS Assay for Inhibitors of the mTORC1 Signaling Pathway in MEF (Tsc2-/-, p53-/-) Cells: Hit Validation;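 note: phospho-S6 Ser235/236 signal normalized to propidium iodide cell count per well; nearly all actives have a fitted effect of over 75% in size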
Conditions: phospho-rpS6 immunofluorescence, 24 h; activity change, negative = inhibition: at 38.3 µM (top of the series)
Potency is the fitted concentration of half-maximal effect.

SMILES	activity change, negative = inhibition	Potency
O=C(Nc1ccc(F)c(Cl)c1)c1cc(S(=O)(=O)N2CCCc3ccccc32)ccc1F	-100%	–
COc1cc(Cl)c(C)cc1NC(c1ccccc1)c1nnc(-c2ccccc2Cl)o1 (configuration not stated)	-100%	–
CCCN1C(=O)C(O)(CC(=O)c2ccc(C(C)C)cc2)c2ccccc21 (configuration not stated)	-100%	–
COc1ccc(C(C(=O)Nc2ccc(C(C)C)cc2)N(C)C(=O)Cc2cccs2)cc1 (configuration not stated)	-100%	–
CC(C)S(=O)(=O)c1oc(-c2ccc(F)cc2)nc1S(=O)(=O)c1ccc(F)cc1	–	0.927 µM (active)
CS(=O)(=O)N(CC(=O)NCCc1ccccc1)c1cc(C(F)(F)F)ccc1Cl	-100%	–
CCCSc1ncc(Cl)c(C(=O)Nc2ccc(S(=O)(=O)N3CCCCC3C)cc2)n1 (configuration not stated)	-100%	–
COC(=O)c1ccccc1NC(=O)CSc1n[nH]c(CC(C)C)n1	-100%	–
O=C(Cn1c(=O)c2cccn2c2ccccc21)NCc1ccccc1F	-100%	–
CC(C)OCc1cc(CN2CCN(c3cccc(C(F)(F)F)c3)CC2)c(O)c2ncccc12	-100%	–
Cc1ccc(Nc2nnc(-c3ccc(C)c(S(=O)(=O)N4CCOCC4)c3)c3ccccc23)c(C)c1	-100%	–
Cc1ccc(CN2C(=O)c3ccccc3Sc3ccc(C(=O)NCCCN4CCOCC4)cc32)cc1	-100%	–
CCOc1ccc(CC(=O)NC2CC(=O)N(c3ccc4c(c3)OCCO4)C2)cc1 (configuration not stated)	-100%	–
CCOc1ccc(NC(=O)N(Cc2c[nH]c3ccccc23)C2CCCCCC2)cc1	-100%	–
CCS(=O)(=O)c1ncc(Cl)c(C(=O)N2CCN(c3cccc(Cl)c3)CC2)n1	–	2.61 µM (active)
Cc1cc(NC(=O)c2ccco2)cc(-c2nc3cc(Cl)ccc3o2)c1O	-4.63%	–
COc1cc(C(=O)n2nc(C)c(Sc3ccc(Cl)cc3)c2C)cc(OC)c1OC	-100%	–
O=c1oc2ccccc2cc1-c1cn2cc(Cc3ccccc3F)sc2n1	-100%	–
CCCCN1C(=O)C(O)(CC(=O)c2ccc(C(C)(C)C)cc2)c2ccccc21 (configuration not stated)	-28.2%	–

SMILES	activity change, negative = inhibition	Potency
Cc1ccc(-n2ncc(C(=O)NCCCN3CCc4ccccc4C3)c2C2CCN(C(=O)OC(C)(C)C)CC2)c(C)c1	-100%	–
CCN(c1ccccc1)S(=O)(=O)c1ccc(NC(=O)c2nc(S(C)(=O)=O)ncc2Cl)cc1	–	3.69 µM (active)
COc1ccc(C2=NS(=O)(=O)N(C)C(C(=O)Nc3ccc(OC(F)(F)F)cc3)=C2)cc1	-100%	–
Cc1cccc(C2C=C(c3ccc(C)c(C)c3)Nc3nnnn32)c1 (configuration not stated)	-17.1%	–
Cc1ccccc1NC(=O)c1sc2nc3c(cc2c1N)CCCC3	-100%	–
COc1ccc(NS(=O)(=O)c2ccc(-n3cccn3)cc2)cc1OC	-100%	–
CCOC(=O)c1ccc(N2C(=O)c3n[nH]c(C)c3C2c2cccc(Br)c2)cc1 (configuration not stated)	-100%	–
CCc1ccc(NC(=O)Cn2nc(C(F)(F)F)c3c2CCCC3)cc1	-100%	–
COc1ccc(S(=O)(=O)NCCc2sc3nc(-c4ccc(C)cc4)nn3c2C)cc1F	-100%	–
O=C(CC(NCc1cccnc1)C(=O)O)Nc1ccc(O)cc1 (configuration not stated)	-100%	–
COc1ccc(Cl)cc1NC(=O)CCCS(=O)(=O)c1nc(-c2ccc(OC)c(OC)c2)cc(C(F)(F)F)n1	–	14.7 µM (active)
COc1ccccc1NC(=O)CSc1ccc(-c2ccccn2)nn1	-100%	–
COc1cc(OC)c(NC(=O)Nc2ccc3c(c2)N(C)C(=O)c2ccccc2S3)cc1Cl	–	13.1 µM (active)
COc1ccccc1-c1cc(C(=O)Nc2cc(OC)c(OC)c(OC)c2)no1	1.72%	–
CCc1ccccc1NC(=O)CSCc1cnn(-c2ccccc2)c1-n1cccc1	-100%	–
CCCOc1cccc(C2c3c(-c4ccccc4O)n[nH]c3C(=O)N2Cc2ccco2)c1 (configuration not stated)	-100%	–
CCOc1ccc(-c2nc(SCC(=O)c3ccccc3)n[nH]2)cc1	-2.9%	–
Cc1ccc(C)c(S(=O)(=O)NCC(c2ccco2)S(=O)(=O)c2ccc(F)cc2)c1 (configuration not stated)	-100%	–

From PubChem BioAssay AID651791 (National Center for Advancing Translational Sciences (NCATS), 2012)
